Among the data in PubChem BioAssay (EPA / NIEHS) are AC50 and outcome values, retold here.

The AC50 is the concentration giving half of the maximal activity seen.

Read-out in assay [1]: Macrophage colony-stimulating factor (MCSF), CSF1 (gene 1435)
Put plainly: BSK_hDFCGF_MCSF: BioMAP Diversity Plus: hDFCGF Assay for Macrophage colony-stimulating factor (MCSF) Biomarker Activity (AID 2283060). As to conditions: primary human foreskin fibroblasts; actives raise or lower the signal. The method, boiled down: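 ELISA read-out of M-CSF in human dermal foreskin fibroblast cultures, 24 h after chemical dosing; gain or loss of signal fitted bidirectionally relative to DMSO baseline.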

Assay [2] is described as follows: BSK_hDFCGF_SRB: Viability Assessment in the BioMAP Diversity Plus: hDFCGF Assay (AID 2283061).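 Also: cells exposed to compound for 24 h before the read.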 As to conditions: primary human foreskin fibroblasts. The method, boiled down: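 Primary human foreskin fibroblasts; 24 h post-dose; fixed 10% TCA, stained 0.1% SRB, A560 read; total protein as overt cytotoxicity measure; curves fit bidirectionally vs DMSO control.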
Read-out in assay [3]: TIMP metallopeptidase inhibitor 1 (TIMP1), TIMP1 (gene 7076)
Briefly: BSK_hDFCGF_TIMP1: BioMAP Diversity Plus: hDFCGF Assay for TIMP metallopeptidase inhibitor 1 (TIMP1) Biomarker Activity (AID 2283062). As to conditions: primary human foreskin fibroblasts; actives raise or lower the signal. The method, boiled down:
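ELISA readout of TIMP-1 from human dermal foreskin fibroblast cultures 24 h post-dosing. Curves were fitted in both directions against DMSO baseline, with SRB total-protein staining in parallel cultures as a cytotoxicity check.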

Read-out in assay [4]: Monokine induced gamma interferon (MIG), CXCL9 (gene 4283)
Put plainly: BSK_hDFCGF_MIG: BioMAP Diversity Plus: hDFCGF Assay for Monokine induced gamma interferon (MIG) Biomarker Activity (AID 2283063). As to conditions: primary human foreskin fibroblasts; actives raise or lower the signal. In outline:
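Fibroblasts (human foreskin, primary) dosed, 24 h, MIG by ELISA; fit bidirectional vs DMSO.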

Read-out in assay [5]: Matrix Metallopeptidase 1 (MMP1), MMP1 (gene 4312)
Briefly: BSK_hDFCGF_MMP1: BioMAP Diversity Plus: hDFCGF Assay for Matrix Metallopeptidase 1 (MMP1) Biomarker Activity (AID 2283064). As to conditions: primary human foreskin fibroblasts; actives raise or lower the signal. In outline:
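Primary human foreskin fibroblasts exposed to chemicals for 24 h; MMP1 measured by ELISA. Cytotoxicity tracked by SRB staining in parallel cultures; bidirectional fit relative to DMSO.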

Read-out in assay [6]: Vascular cell adhesion molecule 1 (VCAM1), VCAM1 (gene 7412)
Put plainly: BSK_hDFCGF_VCAM1: BioMAP Diversity Plus: hDFCGF Assay for Vascular cell adhesion molecule 1 (VCAM1) Biomarker Activity (AID 2283065).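 As to AC50: VCAM-1 protein level quantified by ELISA after 24 h chemical exposure.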 As to conditions: primary human foreskin fibroblasts; actives raise or lower the signal. In outline:
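ELISA read-out of VCAM-1 on human skin fibroblasts, 24 h post-dose; gain or loss of signal fitted bidirectionally against DMSO baseline.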

Read-out in assay [7]: Plasminogen activator inhibitor-1 (PAI1), SERPINE1 (gene 5054)
Briefly: BSK_hDFCGF_PAI1: BioMAP Diversity Plus: hDFCGF Assay for Plasminogen activator inhibitor-1 (PAI1) Biomarker Activity (AID 2283066). As to conditions: primary human foreskin fibroblasts; actives raise or lower the signal. In outline:
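Human foreskin fibroblasts in the hDFCGF system were dosed with compound for 24 h; PAI-1 was quantified by ELISA. Bidirectional curve fitting used DMSO as negative control and baseline.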

Read-out in assay [8]: Intercellular Adhesion Molecule 1 (ICAM1), ICAM1 (gene 3383)
Briefly: BSK_KF3CT_ICAM1: BioMAP Diversity Plus: KF3CT Assay for Intercellular Adhesion Molecule 1 (ICAM1) Biomarker Activity (AID 2283067). As to conditions: primary human keratinocytes with fibroblasts; actives raise or lower the signal. In outline:
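ELISA readout of ICAM-1; KF3CT human skin co-culture (keratinocytes + foreskin fibroblasts), 24 h post-dose; gain/loss fit vs DMSO baseline.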

Read-out in assay [9]: Interferon-gamma inducible Protein 10 (IP10), CXCL10 (gene 3627)
Briefly: BSK_KF3CT_IP10: BioMAP Diversity Plus: KF3CT Assay for Interferon-gamma inducible Protein 10 (IP10) Biomarker Activity (AID 2283068). As to conditions: primary human keratinocytes with fibroblasts; actives raise or lower the signal. In outline: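 Signal is secreted/surface IP-10 by ELISA in a human primary skin co-culture of keratinocytes and foreskin fibroblasts, taken 24 h post-dosing; DMSO served as negative control.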

The nature of assay [10]: BSK_KF3CT_SRB: Viability Assessment in the BioMAP Diversity Plus: KF3CT Assay (AID 2283069).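 Also: total protein by sulforhodamine B staining as a cytotoxicity measure; read 24 h after compound addition.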 As to conditions: primary human keratinocytes with fibroblasts. In outline: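 Human keratinocyte and foreskin fibroblast co-culture exposed to chemical for 24 h. Total protein measured in parallel cultures by 0.1% sulforhodamine B staining after 10% TCA fixation, read at 560 nm; bidirectional fit relative to DMSO.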

Values joined by “and” are separate entries in the source; they are usually repeats but may differ in a detail not shown here. Identical values can stand only once. Some structures have more than one record in an assay (separate samples or runs), and their calls can disagree. Active and inactive are the calls of the source. The calls were made as follows: active = hit-call score of the fitted dose curve at least 0.9, where 1 is the maximum; inactive = score below 0.9.

With `CCN(CCO)S(=O)(=O)C(F)(F)C(F)(F)C(F)(F)C(F)(F)C(F)(F)C(F)(F)C(F)(F)C(F)(F)F`, the AC50 in assay [1] is 23.2 µM (active) and 23.3 µM (active); in assay [2] it was 21.9 µM (active) and 2.95 µM (active); in [4], 22.1 µM (active) and 19.1 µM (active); in [5] it was 50.1 µM (active); in assay [6], 30 µM (active) and 12.8 µM (active); in assay [7], 37.2 µM (active) and 25.4 µM (active). Moreover, in [9], the AC50 is 33.7 µM (active) and 30 µM (active). Also, the result in [3], in [5], in assay [8] and in [10] was inactive.

For the molecule `O=S(=O)(Cl)C(F)(F)C(F)(F)C(F)(F)C(F)(F)C(F)(F)C(F)(F)C(F)(F)C(F)(F)F`, the outcome in [1], in assay [2], in assay [3], in assay [4], in assay [5] and in [6] was inactive. Also, the result in [7], in assay [8] and in [10] was inactive. Further, the half-maximal activity concentration (AC50) in [9] was 34.8 µM (active) and 32.5 µM (active).

Turning to `OCC(O)CC(F)(F)C(F)(F)C(F)(F)C(F)(F)C(F)(F)C(F)(F)C(F)(F)C(F)(F)F` (stereo unspecified), the result in assay [1], in assay [2], in [3], in assay [4], in assay [5] and in [6] was inactive. In addition, the outcome in [7], in [8], in assay [9] and in [10] was inactive.

`O=C(O)CCC(F)(F)C(F)(F)C(F)(F)F`: the result in assay [1], in [2], in assay [3], in assay [4], in assay [5] and in [6] was inactive. The result in assay [7], in assay [8], in assay [9] and in assay [10] was inactive.

Regarding `OCC(F)(F)C(F)(F)C(F)(F)CO`, the outcome in assay [1], in [2], in [3], in assay [4], in [5] and in assay [6] was inactive. Moreover, the result in assay [7], in [8], in assay [9] and in [10] was inactive.

With `OCCCC(F)(F)C(F)(F)C(F)(F)C(F)(F)C(F)(F)C(F)(F)C(F)(F)C(F)(F)F`, the AC50 in [1] was 8.04 µM (active) and 6.66 µM (active); in [2] it was 9.4 µM (active) and 6.19 µM (active); in assay [3] it was 9.8 µM (active) and 11.3 µM (active); in [4] it was 12.5 µM (active) and 12 µM (active); in assay [5], 19 µM (active) and 13.3 µM (active); in assay [6] it was 9.41 µM (active) and 6.1 µM (active). Besides, the AC50 in assay [7] was 6.66 µM (active) and 5.89 µM (active); in assay [8], 12.8 µM (active) and 11.7 µM (active); in assay [9], 12.8 µM (active) and 9.49 µM (active); in assay [10], 8.92 µM (active) and 10.7 µM (active).

Regarding `CN(C(=O)C(F)(F)C(F)(F)C(F)(F)F)[Si](C)(C)C`, the outcome in [1], in [2], in assay [3], in assay [4], in assay [5] and in assay [6] was inactive. For the same molecule, the outcome in assay [7], in assay [8], in assay [9] and in [10] was inactive.

Regarding `Cc1cc(O)c(C(C)(C)C)cc1C(C)(C)C`, the AC50 in assay [1] was 5.42 µM (active); in assay [2], 5.28 µM (active); in [3], 4.03 µM (active); in assay [4] it was 9.12 µM (active); in assay [5] it was 6.54 µM (active); in [6], 5.41 µM (active). Also, the AC50 was 4.51 µM (active) in assay [7], 2.89 µM (active) in assay [8], 3.63 µM (active) in assay [9] and 2.33 µM (active) in assay [10].

On to `C=CC(=O)OCC(F)(F)C(F)(F)C(F)(F)COC(=O)C=C`, for which the AC50 in assay [1] is 2.55 µM (active) and 1.94 µM (active); in assay [2], 2.51 µM (active) and 2.73 µM (active); in assay [3], 2.37 µM (active) and 737 nM (active); in assay [4] it was 918 nM (active) and 499 nM (active); in [5], 5.8 µM (active) and 4.94 µM (active); in assay [6] it was 2.35 µM (active) and 1.96 µM (active). In addition, the AC50 in assay [7] is 3.85 µM (active) and 3.09 µM (active); in assay [8] it was 21.8 µM (active) and 21.3 µM (active); in assay [9], 28.4 µM (active) and 17.6 µM (active); in assay [10] it was 36.6 µM (active) and 41.6 µM (active).

Regarding `O=C(O)C(F)(F)OC(F)(F)C(F)(F)OC(F)(F)C(F)(F)OC(F)(F)F`, the result in assay [1], in assay [2], in [3], in [4], in [5] and in [6] was inactive. Further, the outcome in assay [7], in [8], in [9] and in [10] was inactive.

With `NC(O)(C(F)(F)F)C(F)(F)F`, the result in [1], in assay [2], in assay [3], in [4], in assay [5] and in assay [6] was inactive. The result in assay [7], in assay [8], in [9] and in assay [10] was inactive.

Turning to `C[C@]12CC[C@H]3C(=CCc4cc(O)ccc43)[C@@H]1CCC2=O`, the outcome in [1], in assay [2], in assay [3], in [4], in assay [5] and in [6] was inactive. Moreover, the result in assay [7], in [8], in assay [9] and in assay [10] was inactive.

Regarding `O=S(=O)(O)CCC(F)(F)C(F)(F)C(F)(F)C(F)(F)F`, the result in assay [1], in assay [2], in [3], in assay [4], in [5] and in assay [6] was inactive. Also, the result in assay [7], in [8], in assay [9] and in assay [10] was inactive.

Regarding `OCC(O)CC(F)(F)C(F)(F)C(F)(F)C(F)(F)F` (stereo unspecified), the outcome in [1], in [2], in assay [3], in assay [4], in assay [5] and in [6] was inactive. Further, the outcome in assay [7], in assay [8], in assay [9] and in [10] was inactive.

`NC(=O)C(F)(F)C(F)(F)C(F)(F)F`: the outcome in assay [1], in assay [2], in [3], in [4], in [5] and in assay [6] was inactive. The outcome in [7], in assay [8], in assay [9] and in [10] was inactive.

In the case of `C=CC(=O)OCC(F)(F)C(F)(F)C(F)(F)C(F)(F)C(F)(F)C(F)(F)C(F)(F)C(F)F`, the half-maximal activity concentration (AC50) in assay [1] is 28.8 µM (active) and 30 µM (active); in assay [4] it was 26.9 µM (active) and 30 µM (active); in assay [6] it was 17 µM (active) and 17.5 µM (active). For the same molecule, the outcome in assay [2], in [3], in [5], in assay [7], in assay [8] and in assay [9] was inactive. The outcome in [10] was inactive.

Consider `C=C(C)C(=O)OCC(F)(F)C(F)(F)C(F)(F)C(F)F`, for which the outcome in assay [1], in assay [2], in [3], in [4], in assay [5] and in assay [6] was inactive. Besides, the result in assay [7], in [8], in assay [9] and in [10] was inactive.
